# In PubChem BioAssay (NCI):
# The panel holds about 83,000 compounds, 20% with a hit somewhere; the sample as a whole holds those more often.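 Interpretation: 100, growth as untreated; towards 0, rising growth inhibition; 0, no net growth; 0 to -100, cell death. Compounds scoring below 10 were considered active.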 Activity calls are given as the source filed them.
# Test system: HCC-2998 colon
# Test: NCI-60 one-dose screen, 48 h (100 = growth as untreated, 0 = no growth, -100 = all killed)
# Settings: 10 µM unless noted
row,SMILES,growth
1,C=C(C)[C@@H]1CC[C@]2(COC(=O)c3cccnc3)CC[C@]3(C)[C@H](CC[C@@H]4[C@@]5(C)CCCN(C(=O)c6cccnc6)C(C)(C)[C@@H]5CC[C@]43C)[C@@H]12,50.1% (inactive)
2,C=C1C(=O)O[C@H]2[C@H]1CC/C(CNC(=O)/C=C/c1cc(OC)c(OC)c(OC)c1)=C\CC[C@@]1(C)O[C@@H]21,-79% (active)
3,O=S(=O)(c1ccc(NCSc2nc3ccccc3s2)cc1)c1ccc(NCSc2nc3ccccc3s2)cc1,95.5% (inactive)
4,COc1ccc(S(=O)(=O)Oc2ccc(-c3sc4cc(OS(=O)(=O)c5ccc(OC)cc5)ccc4c3C(=O)c3ccc(OCCN4CCCCC4)cc3)cc2)cc1,105% (inactive)
5,Nc1nc(N)c2c(n1)NC(c1cccc(Nc3ccnc4cc(C(F)(F)F)ccc34)c1)CC(c1ccc(Cl)cc1)=N2 (stereo unspecified),51.8% (inactive)
6,COC(=O)[C@H]1Cc2c([nH]c3ccccc23)[C@H](c2ccc3c(c2)OCO3)N1,97.6% (inactive)
7,[2H]C([2H])([2H])Oc1c(F)cccc1/C=C/C(=O)/C=C(O)/C=C/c1cccc(F)c1OC([2H])([2H])[2H],112% (inactive)
8,C=C(C)[C@@H]1CCC[C@]2(C(=O)OC)CC[C@]3(C)[C@@H](CC[C@@H]4[C@@]5(C)CCCNC(C)(C)[C@@H]5CC[C@]43C)[C@@H]12,96.3% (inactive)
9,O=C(Nc1ncc(Cc2ccccc2)s1)c1ccc2c(c1)OCCO2,13.3% (inactive)
10,COc1ccc(-c2cc(-c3ccc(Nc4nc(Nc5ccc(Cl)cc5)nc(Nc5ccc(Cl)cc5)n4)cc3)no2)cc1,11.4% (inactive)
11,CNC(=O)c1cc(Oc2ccc3nc(NC(=O)NC(C)C)sc3c2)ccn1,79.3% (inactive)
12,O=C1NCCS(=O)(=O)/C1=C\C=C\c1cccc(C(F)(F)F)c1,19.6% (inactive)
13,NCCNc1ccc([N+](=O)[O-])cc1,115% (inactive)
14,Clc1ccc2c(NCCCn3cnc4c(N5CCCC5)nc(Cl)nc43)ccnc2c1,108% (inactive)
15,O=C(/C=C/c1ccc(Cl)cc1)c1ccc(Nc2ccnc3cc(Cl)ccc23)cc1,88.1% (inactive)
16,Oc1c(Cl)cc(Cl)c2ccc(CN3CCNCC3)nc12,60.1% (inactive)
17,O=C1c2ccccc2C(=O)c2cc(Cn3c[n+](Cc4ccc5ccccc5c4)c4ccccc43)ccc21,46.2% (inactive)
18,CC(C)(C#N)c1cc(C(=O)Nc2cc(Nc3ncccc3-c3ncnc4nc[nH]c34)ccc2F)cc(C(F)(F)F)c1,41.8% (inactive)

row,SMILES,growth
1,CC(C)n1cc(C2=C(c3cccc4ccccc34)C(=O)NC2=O)c2cc(Br)ccc21,52.1% (inactive)
2,O=CN1N=C(c2cccc(Nc3ccncc3)c2)CC1c1ccc2c(c1)OCO2 (stereo unspecified),98.5% (inactive)
3,CC(=O)Cc1nsc(NC(=O)c2cc(-c3cc(Cl)ccc3Cl)oc2C)n1,103% (inactive)
4,O=C(O)COc1ccc(F)cc1,103% (inactive)
5,CC(Cc1cccc2ccccc12)C(N)=O (stereo unspecified),106% (inactive)
6,NC(=N\N=C/c1ccc(Cl)cc1Cl)/C(N)=N\N=C/c1ccc(Cl)cc1Cl,88.8% (inactive)
7,CCOC(=O)CC1C(CNC(=O)NC)OC(n2cnc3c(NC(=O)Nc4ccccc4)ncnc32)C1O[Si](C)(C)C(C)(C)C (stereo unspecified),61.8% (inactive)
8,CCc1ccc(Cc2cnc(NC(=O)c3cc(C)oc3C)s2)cc1,58.3% (inactive)
9,CNc1nc2ncc(-c3c(C)noc3C)cc2n1Cc1ccccc1,63.4% (inactive)
10,CCCCC1=C(Br)C(=O)c2ncccc2C1=O,108% (inactive)
11,Cc1ccc2nc(/C=C/c3ccc(N(C)C)cc3)cc(C)c2c1,63.9% (inactive)
12,CCN(CC)c1ccc(/C=N/NC(=O)c2ccccc2Nc2ccnc(C(F)(F)F)c2)c(O)c1,76.7% (inactive)
13,COc1cc2ncnc(Nc3ccc(S(=O)(=O)Nc4cc(C)on4)cc3)c2cc1OCCCN1CCOCC1,107% (inactive)
14,COc1ccc(-c2cc(-c3ccc(N(C)C)cc3)nc(NC(=O)c3cccnc3)n2)cc1,120% (inactive)
15,CC(=O)/C(Br)=C/c1ccc(Br)o1,93.4% (inactive)
16,N#CC1=C(N)Oc2c(ccc3cccnc23)C1c1ccccc1 (stereo unspecified),50.4% (inactive)
17,CCCS(=O)(=O)Nc1cccc(Nc2ncnc3cc(NC(=O)CCl)ccc23)c1Cl,4.99% (active)
18,COC(=O)c1nc(-c2ccc(C)cc2)oc1N1CCOCC1,104% (inactive)
